Source: PubChem BioAssay (NCATS)
Records with an inconclusive call do not appear. Active and inactive are the calls of the source. Calls follow the shape of the dose curve; as a rule, active = well fitted inhibition curve with a large enough effect; inconclusive = small, poorly fitted or top-dose-only effect; inactive = flat fitted curve, though single readings scatter.

Experiments:
Assay in all cases: Cytotoxic Profiling of Annotated Libraries Using Quantitative High-Throughput Screening (AID 1296008); also: nearly all actives have a fitted effect of over 60% in size
Details in all cases: Five cell lines viability, CellTiter-Glo ATP luminescence, 48-72 h; max response: hits give low values
[1] = system: CRL-7250
How it was run: (§1)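 Compounds were pin-transferred onto cells and incubated 48 or 72 hr at 37 degree Celsius, 95% humidity. CellTiter-Glo was added, plates sat 10 min at room temperature, then ATP-coupled luminescence was imaged as the viability read-out.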

[2] = system: HEK293
How it was run: as §1

[3] = system: HaCat
How it was run: as §1

[4] = system: NIH3T3
How it was run: as §1
% is scaled to controls: 0 for no effect and ±100 for the full control effect; potency is read from the fitted curve at half-maximal effect.

C/C1=C\[C@@H](C)C[C@@H](C)[C@@H](Cc2cnco2)OC(=O)/C(C)=C/[C@@H](C)C[C@@H](C)[C@@H](Cc2cnco2)OC1=O
active: Potency [1] 2.52 µM | Potency [2] 0.632 µM
inactive: max response [3] -7.73% | max response [4] -16.6%

COC(=O)N1CCC(n2ncc3c(N4CCOCC4)nc(-c4ccc(NC(=O)NC5CC5)cc4)nc32)CC1
active: Potency [1] 0.259 µM | Potency [2] 0.291 µM | Potency [3] 6.51 µM | Potency [4] 0.651 µM

C1=C/COCc2cc(ccc2OCCN2CCCC2)Nc2nccc(n2)-c2cccc(c2)COC/1
active: Potency [1] 6.51 µM | Potency [2] 2.06 µM | Potency [3] 5.8 µM | Potency [4] 4.11 µM

COc1cc(O)c2c(c1)C1OC1C[C@H](O)[C@H](O)C(=O)/C=C\C[C@H](C)OC2=O (stereo not given in full)
active: Potency [1] 20.6 µM | Potency [2] 3.66 µM | Potency [3] 8.2 µM | Potency [4] 2.06 µM

C#CCCCn1cc(-c2cccc3c2N[C@H](C)CC(=O)N3)cn1
inactive: max response [1] -3.86% | max response [2] -13.5% | max response [3] 0.674% | max response [4] -3.84%

COC(=O)C1=CO[C@@H](O[C@@H]2O[C@H](CO)[C@@H](O)[C@H](O)[C@H]2O)[C@H]2[C@@H]1C=C[C@]21C=C([C@H](C)OC(=O)/C=C/c2ccc(O)cc2)C(=O)O1
active: Potency [1] 1.22 µM | Potency [2] 1.72 µM | Potency [3] 3.85 µM | Potency [4] 3.06 µM

C=C(C)Cn1c(SCC(=O)c2cccs2)nc2sc3c(c2c1=O)CCCC3
inactive: max response [1] -0.048% | max response [3] 2.85%
active: Potency [2] 1.64 µM | Potency [4] 1.84 µM

COC(=O)Nc1cc(Nc2cc(NC3CC3)c3ncc(C#N)n3n2)c(Cl)c(N2CCN(C)CC2)c1
active: Potency [1] 9.33 µM | Potency [2] 1.32 µM | Potency [3] 0.741 µM | Potency [4] 14.8 µM

O=c1cc(NCCCN[C@@H]2CCOc3c(Br)cc(Br)cc32)[nH]c2ccsc12
inactive: max response [1] 1.96% | max response [3] -8.13% | max response [4] 2.02%
active: Potency [2] 5.8 µM

Cc1sc2c(c1C)C(c1ccc(Cl)cc1)=N[C@H](CC(=O)NCCCCNC(=O)COc1cccc3c1C(=O)N([C@H]1CCC(=O)NC1=O)C3=O)c1nnc(C)n1-2
active: Potency [1] 1.84 µM | Potency [2] 2.59 µM
inactive: max response [3] -67.4% | max response [4] -0.715%

CCCCC1CCN(CCCN2C(=O)CCc3ccccc32)CC1
inactive: max response [1] -13.3% | max response [3] -2.1% | max response [4] -7.86%
active: Potency [2] 18.4 µM

N#Cc1ccnc(Nc2cc(C3CCN(C4COC4)CC3)cc(N3CCC(F)(F)C3)n2)c1
active: Potency [1] 11.7 µM | Potency [2] 8.31 µM | Potency [3] 23.4 µM | Potency [4] 20.9 µM

Nc1nc(O)c(C2=C3C(=Nc4ccccc43)C(=O)NCC2)[nH]1
inactive: max response [1] -2.87% | max response [2] -2.48% | max response [3] -1.91% | max response [4] 2.47%

O=C(Cc1cccc(OC(F)(F)F)c1)Nc1ccc(CCCCc2nnc(NC(=O)Cc3ccccn3)s2)nn1
active: Potency [1] 0.0166 µM | Potency [2] 16.6 µM | Potency [3] 23.4 µM | Potency [4] 26.3 µM

C=C(C)C(=O)OC1CC2(C)OC(=CC2=O)C(=C)CC2OC(=O)C(=C)C12 (stereo not given)
active: Potency [1] 3.21 µM | Potency [2] 0.718 µM | Potency [3] 5.08 µM | Potency [4] 2.86 µM

CCOC(=O)c1cnc2ccc(-c3cncc(NS(=O)(=O)c4ccccc4)c3)cn12
active: Potency [1] 4.11 µM | Potency [2] 1.03 µM | Potency [3] 1.46 µM | Potency [4] 1.16 µM

CCCC1(CCC)CCC2(CCN(CCCN(CC)CC)C2)CC1
active: Potency [1] 4.11 µM | Potency [2] 1.84 µM | Potency [3] 4.61 µM | Potency [4] 3.66 µM

COC1CC/C=C(\C)C(=O)Nc2cc(O)cc(c2)CC(C)CC(OC)C(O)C(C)/C=C(\C)C1OC(N)=O (stereo not given)
active: Potency [1] 3.17 µM | Potency [2] 2.52 µM | Potency [3] 7.09 µM

CCOC(=O)[C@@]1(CCCCCCOc2ccc(Cl)cc2)CO1
inactive: max response [1] -16.7% | max response [3] 3.74% | max response [4] -15.5%
active: Potency [2] 8.31 µM
